Out of some 50,000 compounds screened, about 800 (1.6%) showed an effect of 50% or more. The full list was thinned out, with strong results kept by preference.
Target: Bcl-2-like protein 10 (Homo sapiens) (UniProt Q9HD36)
Assay: Phenotype converters, Bcl-B/TR3 peptide binding displacement, primary biochemical FP (AID 1240);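 note: 0% = Bcl-B with tracer peptide and DMSO and 100% = tracer peptide lacking Bcl-B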
Settings: GST-Bcl-B / FITC-TR3 peptide fluorescence polarization; stronger effect = higher value; compound at 3.75 mg/L

Sequence of Bcl-2-like protein 10 (Homo sapiens) (Q9HD36 whole entry, looked up): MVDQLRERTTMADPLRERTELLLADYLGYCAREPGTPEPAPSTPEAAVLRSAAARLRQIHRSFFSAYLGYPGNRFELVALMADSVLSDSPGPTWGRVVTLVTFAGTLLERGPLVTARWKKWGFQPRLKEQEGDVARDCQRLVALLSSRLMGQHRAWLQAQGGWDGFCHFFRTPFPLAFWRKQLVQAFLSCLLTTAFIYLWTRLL

Compound | displacement
Cc1ccc(-c2nnc(N)s2)cc1C | 5.1%
N#C/C(=C/c1ccc(O)cc1)C(=O)Nc1cccc(Br)c1 | -32.7%
CC(=O)c1cccc(NC(=O)CC2S/C(=N\N=C\c3cccs3)NC2=O)c1 (centres undefined) | -3.9%
COc1ccc(NC(=O)C/C(C)=N/NC(=O)c2cnccn2)cc1 | -21.6%
Cc1ccc(NCC(=O)N/N=C\c2ccc(OCc3ccccc3)cc2)cc1 | 6.5%
Cc1ccc(NC(=O)c2cnn(-c3ccccc3)c2NC(=O)c2ccccc2Cl)cc1C | 3.3%
Cc1cccc(N2C(=O)S/C(=C/c3ccc(N(C)C)cc3)C2=O)c1 | 95.7%
C=CCc1ccccc1OCCOc1cccc(/C=c2\sc3nc4ccccc4n3c2=O)c1 | 13.4%
O=C(c1ccccc1)N1CCN(C2CC(=O)N(CCc3ccccc3)C2=O)CC1 (centres undefined) | 3.9%
CC1(C)NN(c2ccccc2)C(=S)N1CN1CCOCC1 | 55.9%
CCOc1ccccc1/C=C1/SC(NC(C)=O)=NC1=O | 12.9%
CCOC(=O)c1ccc(N/C=C/C(=O)c2cccs2)cc1 | 14.1%
CCNC(=O)/C=C/c1cn(-c2ccccc2)nc1-c1ccccc1 | 9.4%
O=C(Nc1cccc(Oc2ccc3c(c2)C(=O)N(c2ccccc2)C3=O)c1)c1cccc([N+](=O)[O-])c1 | 12.7%
CN1CCN(c2ccc3c4c(cccc24)C(=O)c2ccccc2-3)CC1 | 2.9%
CCOc1ccc(N2C(=O)NC(=O)/C(=C\c3ccc(N(CC)CC)cc3OC)C2=O)cc1 | 55.1%
CCOC(=O)c1c(NC(=O)c2ccc(Cl)cc2)sc2ccccc12 | 39.1%
COc1ccc(/C=N\N2CCN(c3ccccc3)CC2)cc1 | -0.3%
Cc1ccc(N2C(=O)NC(=O)/C(=C\c3ccc(N(C)C)o3)C2=O)cc1 | -134%
COc1ccc(/C=C/C(=O)c2cccc([N+](=O)[O-])c2)cc1 | 14.9%
CCOc1ccc(N2C(=O)CC(SC(=NC)Nc3ccc4c(c3)OCO4)C2=O)cc1 (centres undefined) | -6.7%
COc1ccccc1/C=C1\SC(=S)N(Cc2ccco2)C1=O | 1%
CC(C)c1ccc(N2C(=O)NC(=O)/C(=C/c3cn(C)c4ccccc34)C2=O)cc1 | 145%
O=C1NC(=O)N(c2ccccc2)C(=O)/C1=C\c1ccc(OCc2ccccc2F)cc1 | 12.9%
CCOc1ccc(S(=O)(=O)NCc2ccccc2Cl)c2ccccc12 | 3.4%

Compound | displacement
Cc1ccc(N2CC(C(=O)Nc3ccccc3Br)CC2=O)cc1 (centres undefined) | 11.9%
COc1ccc(OCCOCCN2CCC(C)CC2)cc1 | -9.4%
CCOCCOC(=O)C1=C(C)NC2=C(C(=O)CC(C)(C)C2)C1c1cccc(Cl)c1Cl (centres undefined) | 3.1%
C=CCNC(=O)CN(c1ccc(OC)cc1OC)S(=O)(=O)c1ccc(C)cc1 | 8.5%
O=C(/C=C/c1ccc(F)cc1)c1nc2ccccc2s1 | -6%
Cc1cc(C=C2C(=O)c3ccccc3C2=O)c(C)n1-c1ccc(N2CCOCC2)cc1 | 0.7%
Cc1cc(N[C@@H]2O[C@@H](C)[C@H](O)[C@@H](O)[C@H]2O)c([N+](=O)[O-])cc1C | 6.5%
CC1=C(C(=O)Nc2ccc(C)cc2)C(c2ccccc2Br)NC(=S)N1 (centres undefined) | 84.9%
COC(=O)CCN1C(=O)/C(=C\c2cc(Br)c(O)c(OC)c2)SC1=S | 53.8%
Cc1ccc(C(=O)Nc2ccccc2C(=O)NC(Cc2c[nH]c3ccccc23)C(=O)O)cc1 (centres undefined) | 7.1%
CCOc1ccc(C=Nc2ccc3c(c2)nc(C)n3C)cc1 | 6.5%
CCOc1cc(/C=C2\Sc3ccccc3C2=O)ccc1OC | 0.2%
COc1ccc(C(=O)N=Nc2c(O)[nH]c3c(C)cc([N+](=O)[O-])cc23)cc1 | 115%
O=C1NC(=S)NC(=O)C1=Cc1ccc(Oc2ccc([N+](=O)[O-])cn2)cc1 | 10.5%
O=C(O)CCCN1C(=O)/C(=C\c2ccc(-c3cccc([N+](=O)[O-])c3)o2)SC1=S | 59%
O=C(O)c1ccc(-c2ccc(/C=C3/SC(=O)N(c4ccccc4)C3=O)o2)cc1 | 27.7%
COc1ccc(-n2nc3ccc(NC(=O)COc4ccccc4Cl)cc3n2)cc1 | 19.9%
Cc1ccc2nc(/C(C#N)=C\c3cc(Br)ccc3OC(C)C)[nH]c2c1 | 13.1%
Cc1no[n+]([O-])c1COc1ccc(/C=C2\NC(=S)NC2=O)cc1 | -73.2%
CCOc1ccccc1C(=O)NCCc1nc2ccccc2[nH]1 | 4.7%
N#C/C(=C\c1ccc(Sc2ccccc2)o1)c1ccccc1 | -14.9%
CCOC(=O)c1c(NC(=O)c2cccc(Cl)c2)sc(C(=O)Nc2cccc(C(F)(F)F)c2)c1C | -3.3%
N#Cc1c2c(c(N3CCN(c4ccccn4)CC3)n3c1nc1ccccc13)CCC2 | 2.1%
CCOc1ccccc1NC(=O)CN1C(=O)/C(=C\c2cc(OC)c(OC)c(OC)c2)SC1=S | 36.8%
